Screening results (PubChem BioAssay)
D1 ag – Allosteric Agonists of the Human D1 Dopamine Receptor: qHTS; HEK293 T-REx D1 cells, calcium flux, agonist mode; activation, % at 2 µM; hit rate 1% among 360,000; in the data active means activation above about 30%; further: 0% is about no effect
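Tetracycline-induced HEK293 TREx D1 cells, force-coupled to calcium signalling, were dye-loaded with a no-wash calcium kit. Compound was pin-added after a 10 s baseline. Fluorescence was read kinetically at 1 cycle/s for 180 s, with calcium rises flagged as agonism.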
D1 potentiator – Potentiators of Human D1 Dopamine Receptor: qHTS; potentiation, % at 10 µM; hit rate 0.036% among 360,000; D(1A) dopamine receptor (Homo sapiens), P21728; HEK293 TREx D1 cells, calcium flux, dopamine EC20 potentiation; in the data active means potentiation above about 30%; further: 0% is about no effect
D3 antag – qHTS of D3 Dopamine Receptor Antagonist: qHTS; D(3) dopamine receptor (Homo sapiens), P35462; hit rate 2.5% among 360,000; max response, negative = inhibition, %; D3R cells, DiscoveRx beta-arrestin luminescence, antagonist mode; hits give low values; in the data active means max response below about -50%; further: on the % scale 0 is the no-effect control and ±100 the full control effect
Target sequence (P35462 whole entry, looked up): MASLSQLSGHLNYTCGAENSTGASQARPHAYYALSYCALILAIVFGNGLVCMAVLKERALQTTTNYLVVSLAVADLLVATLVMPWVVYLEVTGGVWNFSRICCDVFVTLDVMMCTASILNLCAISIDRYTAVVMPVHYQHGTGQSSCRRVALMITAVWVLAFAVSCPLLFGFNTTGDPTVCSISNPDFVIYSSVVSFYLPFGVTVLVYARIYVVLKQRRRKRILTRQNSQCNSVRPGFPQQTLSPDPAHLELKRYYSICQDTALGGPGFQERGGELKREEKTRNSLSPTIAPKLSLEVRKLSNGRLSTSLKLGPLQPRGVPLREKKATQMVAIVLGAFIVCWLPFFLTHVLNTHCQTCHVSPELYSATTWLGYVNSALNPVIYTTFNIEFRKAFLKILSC
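Cells expressing the human receptor were seeded at 1500 cells/well, incubated overnight at 37 degrees C in 5% CO2, then exposed to library compounds with dopamine controls for 90 minutes at 37 degrees C before luminescent detection.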
D1 antag – Antagonist of Human D 1 Dopamine Receptor: qHTS. D(1A) dopamine receptor (Homo sapiens), P21728. HEK293 TREx D1 cells, calcium flux, dopamine EC80; hits give low values. hit rate 3.2% among 360,000. activity change, negative = inhibition, % at 10 µM; in the data active means activity change below about -30%; further: on the % scale 0 is the no-effect control and ±100 the full control effect
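Using tetracycline-induced force-coupled D1 Hek293 cells and a calcium dye, signals were followed for 180 s after compound, then for 180 s after EC80 dopamine, to detect inhibitors.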
DRD3 agonist – qHTS of D3 Dopamine Receptor Agonist: qHTS; D(3) dopamine receptor (Homo sapiens), P35462; D3R DiscoveRx beta-arrestin cells, luminescence, 90 min; max activation, %; hit rate 0.58% among 410,000; AID 652048, 2013; in the data active means max activation above about 30%; further: 0% is about no effect
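Agonist mode: compounds and dopamine controls were applied to plated cells for 90 min at 37 degrees C after an overnight attachment at 1500 cells/well. Luminescent read-out followed 30 - 60 minutes at room temperature with DiscoveRx detection reagent.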
Numbers without * were called inactive; ! = repeats disagree. In the library only some 6% were active in any assay of this set; here they are far more common.

`CCCc1nc2ccccc2c(C(=O)OCC(=O)N2CCc3ccccc32)c1CC` gave D1 ag 2.4, D1 potentiator -6.1, D3 antag 82.9, D1 antag -18.9 and DRD3 agonist 70.0*.
CCC1CCCCN1C(=O)C1CC(c2cc(Cl)c(OC)cc2OC)=NO1 (centres undefined) was read as D1 ag 2.9, D1 potentiator -1.5, D3 antag 0.0, D1 antag -7.6 and DRD3 agonist -27.5.
`Cc1ccc(NC(=O)CCN2CCCCC2)cc1` gave D1 ag 0.2, D1 potentiator 4.2, D3 antag -15.8, D1 antag -4.4 and DRD3 agonist -21.0.
COCCN(Cc1cc2cccc(C)c2[nH]c1=O)C(=O)c1ccccc1 was read as D1 ag -3.4, D1 potentiator -3.4, D3 antag -8.5, D1 antag 1.2 and DRD3 agonist 0.6.
CCc1ccc(/C=C2\Oc3c(ccc(O)c3CN3CCN(CCO)CC3)C2=O)cc1 was read as D1 ag 64.4*, D1 potentiator 3.0, D3 antag 5.1, D1 antag 0.5 and DRD3 agonist -13.8.
Screening Cc1ccc(-c2c(CN3CCN(c4cccc(C(F)(F)F)c4)CC3)csc2C)cc1 returned D1 ag 1.4, D1 potentiator 1.1, D1 antag 0.6 and DRD3 agonist -13.6.
O=C(Cn1cc(COc2ccc(Br)cc2)nn1)c1ccc(O)cc1 was read as D3 antag 15.9 and DRD3 agonist -8.7.
CCCCn1c(=O)c(F)cn(Cc2ccc(OC)c([N+](=O)[O-])c2)c1=O was read as D1 ag 74.7*, D1 potentiator -5.0, D3 antag 7.5, D1 antag 13.0 and DRD3 agonist 2.9.
`O=C(NCC1CCCN1S(=O)(=O)c1cccs1)c1cccc(Cl)c1` (centres undefined) gave D1 ag 4.3, D1 potentiator -4.4, D3 antag -23.6, D1 antag -31.6* and DRD3 agonist 2.9.
`CC(/C=N/NC(=O)c1ccccc1F)=C\c1ccccc1` gave D1 ag -1.4, D1 potentiator -12.0, D3 antag -3.3, D1 antag -35.2* and DRD3 agonist -12.4.
Screening O=S(=O)(c1ccccc1)c1nnn2c1nc(NCc1ccccc1)c1sccc12 returned D1 ag 4.1, D1 potentiator -0.9, D1 antag 4.8 and DRD3 agonist 3.7.
`CCOC(=O)c1c(NC(=O)CSc2cn(CCNC(=O)c3c(F)cccc3F)c3ccccc23)sc2c1CCCC2` gave D1 ag -0.7, D1 potentiator -2.9, D1 antag -7.0 and DRD3 agonist 5.6.
`Cc1cc(C)cc(OCC(=O)Nc2ccc(-c3nc4ccccc4o3)cc2)c1` gave D1 ag 9.0, D1 potentiator -3.1, D1 antag -32.2* and DRD3 agonist 2.2.
`CCn1cc(C(=O)O)c(=O)c2cc(S(=O)(=O)N(C)C)ccc21` gave D1 ag 3.9, D1 potentiator -0.1, D3 antag -2.3, D1 antag -36.8* and DRD3 agonist -10.9.
COc1ccc(-c2cc(C(F)(F)F)nc(SCC(=O)Nc3cc(C)on3)n2)cc1 was read as D1 ag -0.1, D1 potentiator -0.3, D3 antag 12.5, D1 antag 1.2 and DRD3 agonist -1.7.
For COc1ccccc1NC(=O)Nc1ccc(N2CCOCC2)cc1 the results were D1 ag -0.8, D1 potentiator 0.3, D3 antag -16.0, D1 antag -42.6* and DRD3 agonist 7.5.
`Cc1ccc(COC(=O)c2[nH]c3c(c2C)C(=O)CC(c2ccc(Cl)cc2)C3)cc1` (centres undefined) gave D1 ag 1.9, D1 potentiator 5.2, D1 antag 5.6 and DRD3 agonist 0.1.
For COC(=O)c1ccccc1NC(=O)NCCc1c(C)nn(C)c1C the results were D1 ag -0.5, D1 potentiator 1.4, D1 antag -12.3 and DRD3 agonist 3.3.
